Values without a mark were called inactive. No rule for the calls is given here.
Molecular target: CD276, Q5ZPR3
Sequence (Q5ZPR3 whole entry): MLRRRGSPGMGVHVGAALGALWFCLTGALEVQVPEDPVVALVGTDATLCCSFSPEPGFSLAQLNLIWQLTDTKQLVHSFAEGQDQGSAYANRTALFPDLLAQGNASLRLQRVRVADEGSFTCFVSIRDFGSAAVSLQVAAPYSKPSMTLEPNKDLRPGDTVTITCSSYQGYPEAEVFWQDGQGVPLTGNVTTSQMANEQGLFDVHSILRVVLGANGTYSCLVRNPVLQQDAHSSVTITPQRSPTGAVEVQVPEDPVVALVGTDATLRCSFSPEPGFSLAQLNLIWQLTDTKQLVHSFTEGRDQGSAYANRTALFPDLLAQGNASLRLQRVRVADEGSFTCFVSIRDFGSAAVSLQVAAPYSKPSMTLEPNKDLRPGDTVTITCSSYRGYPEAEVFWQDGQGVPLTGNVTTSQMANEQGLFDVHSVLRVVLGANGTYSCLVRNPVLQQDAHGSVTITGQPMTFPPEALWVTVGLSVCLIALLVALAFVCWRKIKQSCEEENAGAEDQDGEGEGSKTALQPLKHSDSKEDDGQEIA

Binder	binding in a display sort
design_619_5728adc2-0aea-404f-92dd-a4575c53f550_2329_dldesign_0_cycle1_af2pred (protein) SALTKKIEEKATKLVEEAAKTTPEEARKLATEALEIAKQSPEALSALAVELLKAAAKATPEVAAVLREVAAQAMRTAIEIARA	binds (active)
design_620_fbd04095-bef7-46a9-992d-f2cb8915922f_681_dldesign_0_cycle1_af2pred (protein) AAAEAAAAAAAAAAAAEAAARAARGREIMVRTVEAIVRQARASPDGLRLARIALRVAESAGDEEAIALARAALAELEAA	not found
design_619_5728adc2-0aea-404f-92dd-a4575c53f550_2058_dldesign_0_cycle1_af2pred (protein) AAVAQSQLQITQNLVAWALSQLTTYGPAQGATIAKAVRDLALAAGLPEAVADELAAGAAGTAAEAKAKGAQAVALAQAAVAA	not found
design_620_fbd04095-bef7-46a9-992d-f2cb8915922f_329_dldesign_0_cycle1_af2pred (protein) SAESQAKAEELLREAFKRITELADAAAKSGTEEELAKAKKEMEEIAEKVEKEAGPGAGELARNYLKTQLAAAKAAIAAAK	not found
design_620_fbd04095-bef7-46a9-992d-f2cb8915922f_328_dldesign_0_cycle1_af2pred (protein) DPKAQAQATAETLAKQAKKAATEALKLAKELGDKETAEKMKEIIKKVEELLEKAKKGTAEEAGAAALEILKLLSEARKELEKLKKKA	not found
design_620_fbd04095-bef7-46a9-992d-f2cb8915922f_592_dldesign_0_cycle1_af2pred (protein) SMAEEAARAEKAAAFREQAEAILAQAQANAADAEKLQQLGQQAVELAEEAAALGDQEAAQAALRAAAQINALLVQAQ	not found
design_619_5728adc2-0aea-404f-92dd-a4575c53f550_1668_dldesign_0_cycle1_af2pred (protein) ARAVVEAAANELAAETLRAGWQAGETGDAIAARIRAILEAGREVAEELAARNPAVTLEEARAAVRERAERLLAEAAA	not found
design_620_fbd04095-bef7-46a9-992d-f2cb8915922f_36_dldesign_0_cycle1_af2pred (protein) AAEEALKKLKELAEKTKKVAEEAGKVNPALAPEADFLSALAEAALNYAKKNAASPDFEKIAKKQLEQIKKALERAEKLLKEAKAQAA	not found
design_619_5728adc2-0aea-404f-92dd-a4575c53f550_1820_dldesign_0_cycle1_af2pred (protein) AEAAKRAAAEAAVKKAAELAAKADPALAKRILDAKTIAEGISAAFTAAAQLIQKDPELAAEIVKEAEKAA	not found
design_619_5728adc2-0aea-404f-92dd-a4575c53f550_1269_dldesign_0_cycle1_af2pred (protein) AKEEAKEKAKKLVEEAKKLAEAAIADPSQYPAQAAKMTKLAEEAAKLGKELDPEIFGEAAQEILRLLIQAAQAVN	not found
design_619_5728adc2-0aea-404f-92dd-a4575c53f550_1681_dldesign_0_cycle1_af2pred (protein) AEKAKQAAELAEVLAATAEQAPQLTPAQIAAVANTVAIGLKGLGEAKEAAELAEKAAEAAKRDKEEAVKLLREAAEALKKLAA	not found
design_619_5728adc2-0aea-404f-92dd-a4575c53f550_1867_dldesign_0_cycle1_af2pred (protein) AAEKAALLAAAEATLARAQEVLAQAKKYPEVQPLAAAALGYALAAQGAVLVDPATGKAFLAKAQALLAEAEAQIKALEA	not found
design_619_5728adc2-0aea-404f-92dd-a4575c53f550_1976_dldesign_0_cycle1_af2pred (protein) SPALLAARKAITETAAATINALTDPAAANLVGRAMIQGLQLAQQGEAAGAHAAAAVAALALVEAAAAAARALDAAAA	not found
design_619_5728adc2-0aea-404f-92dd-a4575c53f550_1912_dldesign_0_cycle1_af2pred (protein) AAQQQAQVAAAATQAVADQTIKVAEELGKYDPELAKKYKEEATKIKKQAQEAAKQGQQGLQQVNQLLSQALELLGEAAKKLREAK	not found
design_620_fbd04095-bef7-46a9-992d-f2cb8915922f_119_dldesign_0_cycle1_af2pred (protein) REAAAEELRRLAEEARRLGEAGTPEVRSMARMMATAMEVIARGGNVELALEALRAAAAGIANDGKFGAEMEELARRAEEAVR	not found
design_619_5728adc2-0aea-404f-92dd-a4575c53f550_2222_dldesign_0_cycle1_af2pred (protein) MENLEKAKELLEKAEAYVKAAAASDLATAQALLGQAVAAGQEAVELLKDSPIYPEVSRKVVELIRAGLAAVAAKA	not found
design_620_fbd04095-bef7-46a9-992d-f2cb8915922f_548_dldesign_0_cycle1_af2pred (protein) MNASERVIARAEAIIAEAAALGAAHPAMAGETAAIQALARSAARMARSGEHIEDAEKAVEVAEAMLAATAARAAALAA	not found
design_619_5728adc2-0aea-404f-92dd-a4575c53f550_1575_dldesign_0_cycle1_af2pred (protein) AAWQALEIAKKAGLALAKSAAAMPNPEDAKKAAETAKDMVTATAQAVIDAGGDKEKAKALVEEVKKAAEAGVKAAKA	not found
design_619_5728adc2-0aea-404f-92dd-a4575c53f550_1814_dldesign_0_cycle1_af2pred (protein) DEELRKEVLEKIKELEAKAKEAAADPATQGLAVFLKNTAATARRELEKDAELGLAVVEAGEEGLAYLQAS	not found

Binder	binding in a display sort
design_619_5728adc2-0aea-404f-92dd-a4575c53f550_2217_dldesign_0_cycle1_af2pred (protein) DPAAALEKRTAAAMLAQAKAAVDADPALGRQRIANMEQLGKASPALAPYLLPAAEEARAYLAAKEAAAAA	not found
design_619_5728adc2-0aea-404f-92dd-a4575c53f550_1766_dldesign_0_cycle1_af2pred (protein) ADPAALAAIQEQRDKALKEIEEAAKEAKETTEEEARKKIVDAAHTATAQLAQIGVAHPAVAAEAGQAISEILDAGKRALEEAKKNA	not found
design_620_fbd04095-bef7-46a9-992d-f2cb8915922f_254_dldesign_0_cycle1_af2pred (protein) AERLRAAAERLEAAAAATPEAAEAALAEAAALAEEVAAEYPGLGQLILNTLRQAAGLSPEERARAVARQFRALADYL	not found
design_619_5728adc2-0aea-404f-92dd-a4575c53f550_2492_dldesign_0_cycle1_af2pred (protein) AIADEIIALARAAAEAADPEESTRLMREAAELAVEKFPELTPEEANAVIGEFLEAAARASPEAAVIATRAAARLGAQLAA	not found
design_619_5728adc2-0aea-404f-92dd-a4575c53f550_1536_dldesign_0_cycle1_af2pred (protein) SAALEEARREFEAAVELLAEHPDLAAKVREGFELGVTDIGAGLALLTEARREALELGLEAAAREIRAGMAALLRAHL	not found
design_620_fbd04095-bef7-46a9-992d-f2cb8915922f_347_dldesign_0_cycle1_af2pred (protein) DAVAAGQALLYAAKSQGYIGKAKKAVKEGKLEEAKEYAEKAEEYAKKSEEYAKQSGDAAVQAQAKKVQEQVKKTKEEVKKAE	not found
design_619_5728adc2-0aea-404f-92dd-a4575c53f550_1938_dldesign_0_cycle1_af2pred (protein) AKEEAKKLLEKTKKEAEKAVKEAEAGTPTTAAEQAVKVLEFGKEAVEKARELGDEETAEQIAQVTNEAVAKITKAAIAKAK	not found
design_620_fbd04095-bef7-46a9-992d-f2cb8915922f_77_dldesign_0_cycle1_af2pred (protein) DAVTAQIKALGAAGVAQARADPENAVAIASRTNAQIWGLILAAGADAAASAVALEATRANAEAVRETTAAAAAAAAAAAAAAAA	not found
design_619_5728adc2-0aea-404f-92dd-a4575c53f550_1353_dldesign_0_cycle1_af2pred (protein) GETGEAKREGARVAARLGAAAVQLAAVDPEVAKKAQAAVGEVLEAMEAAAKDPSKVEEVKKAREKAEKALKEAEKTLA	not found
design_619_5728adc2-0aea-404f-92dd-a4575c53f550_1370_dldesign_0_cycle1_af2pred (protein) AAAAVAANRAAAAATAETYKAKGKAAAADPAAALAYYNAAGLYAGLAKGDPEAEFAKYKAEADALIAAAKA	not found
design_619_5728adc2-0aea-404f-92dd-a4575c53f550_1864_dldesign_0_cycle1_af2pred (protein) MEEEKEKKEKEKLKKAKELLKKAKEMAENVAEYSVGEILRVATEAIRLATEAAKGKLKEEGKKVADEARKVAAEAARRALALQ	not found
design_619_5728adc2-0aea-404f-92dd-a4575c53f550_2359_dldesign_0_cycle1_af2pred (protein) SQAQGELLEAVKYASKAMKLDPALAPQLQQAINLLVRAIVLLAQGDEAQAAEEAKKAAKLFEEAAKKASPEAAKELKKAAKEAEKAI	not found
design_619_5728adc2-0aea-404f-92dd-a4575c53f550_1779_dldesign_0_cycle1_af2pred (protein) SAATEIATRTAQAAIRAGEEALERAREALEGETGREEVEREVARIEAQAETLELLAEGSPEIAPTANAKAEEFRREAERLREEAE	not found
design_619_5728adc2-0aea-404f-92dd-a4575c53f550_1264_dldesign_0_cycle1_af2pred (protein) GEEAAKKAEKAVEALKQGAKEAAKGTPELAANTAKSYITMAKSIAKGAKRADGGEAAKKVEKKAKEAIAEAKKLAKAAA	not found
design_620_fbd04095-bef7-46a9-992d-f2cb8915922f_187_dldesign_0_cycle1_af2pred (protein) GEARRQFAEDTAAAAKQAAALYAADPEKAQQVKDAADKAVAAAESGEDAQLAGLSAIKVYQALVEAQKAA	not found
design_619_5728adc2-0aea-404f-92dd-a4575c53f550_1162_dldesign_0_cycle1_af2pred (protein) SPVEQYAKAQADMLKEAAGVDDATAQAFADYIVANPALATQAGAMTVAIVRAADAARAAAAAAAAAAAAAAAA	not found
design_619_5728adc2-0aea-404f-92dd-a4575c53f550_1666_dldesign_0_cycle1_af2pred (protein) SEADAAALDELARLAGEVTGKPEEALALAEIAKQDPLALATLAAMARQARAASPEEAAQLARNAFQIMKALA	not found
design_619_5728adc2-0aea-404f-92dd-a4575c53f550_1124_dldesign_0_cycle1_af2pred (protein) ELEELRKEAEAKAAEARALAAEGAKYDPTAAALFNAALRFFEIAIRLAEEGGDPEEARAALDAGTTLLAAGRAVLAAAAAAAA	not found
design_620_fbd04095-bef7-46a9-992d-f2cb8915922f_158_dldesign_0_cycle1_af2pred (protein) IDTQANLELAKKSFNAALAQARRFAKTDRQAALAALKSAEVYAEAAEAADPAAGEELRKKVEEARKEIEAA	not found

Reference: article PMC13494018
